Screening results (PubChem BioAssay)
Rows were chosen to be rich in hits. Some 7.5% of all compounds tested hit in one or more screens of this group.
Luc counter: Kinase-Glo luciferase inhibition (counter-screen); Q27757; AID 1379; Kinase-Glo luciferase, ATP luminescence, 8 min; Potency, µM (top dose mostly 38.3 µM), for inactives: at the top dose activity change, negative = inhibition, usual class: inhibitors; actives 0.28% (n = 200,000); further: on the % scale 0 is the no-effect control and ±100 the full control effect; nearly all actives have a fitted effect of over 60% in size
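Inhibition of Kinase-Glo luciferase light generation was assessed at 10 uM ATP in pH 7.2 imidazole buffer, with luminescence measured after eight minutes at ambient temperature.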
FLuc counter: firefly luciferase modulation, counter-screen for miR-21 project | P08659 | purified FLuc, Km substrates, luminescence inhibition | Potency, µM (top dose mostly 57.5 µM), without a hit: at the highest dose activity change, negative = inhibition, most hits filed as inhibitors | actives 6.9% (n = 360,000) | AID 588342;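 further: plate controls were vehicle for no effect and reference inhibitor for full effect; nearly all actives have a fitted effect of over 55% in size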
Target sequence (P08659 whole entry, looked up): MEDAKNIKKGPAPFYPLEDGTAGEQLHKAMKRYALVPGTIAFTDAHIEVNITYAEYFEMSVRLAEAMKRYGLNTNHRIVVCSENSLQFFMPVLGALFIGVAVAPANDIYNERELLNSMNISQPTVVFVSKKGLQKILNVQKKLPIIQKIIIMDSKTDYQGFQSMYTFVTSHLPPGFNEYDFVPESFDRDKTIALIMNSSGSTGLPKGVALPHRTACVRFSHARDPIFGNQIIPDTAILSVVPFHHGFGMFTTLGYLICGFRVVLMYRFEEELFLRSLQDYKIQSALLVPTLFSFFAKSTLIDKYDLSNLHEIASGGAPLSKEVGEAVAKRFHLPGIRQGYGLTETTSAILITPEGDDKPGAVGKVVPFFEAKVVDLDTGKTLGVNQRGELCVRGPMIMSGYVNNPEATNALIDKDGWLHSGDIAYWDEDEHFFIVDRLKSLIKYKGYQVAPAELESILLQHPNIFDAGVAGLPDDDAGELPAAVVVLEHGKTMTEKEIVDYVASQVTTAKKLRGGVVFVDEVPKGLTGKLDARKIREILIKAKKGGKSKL
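Purified P. pyralis luciferase, 10 nM final, with Km-level 10 uM D-luciferin and 10 uM ATP in 50 mM Tris acetate pH 7.5, 10 mM Mg acetate, 0.01% Tween-20, 0.05% BSA; 6-point qHTS titration about 60 µM downward; luminescence read.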
ELG1 genotoxic: genotoxicity induction in ELG1-luciferase HEK293T cells; HEK293T ELG1-luciferase reporter, luminescence, 16 h; Potency, µM (titrated, usually from 46 µM), without a hit: at the top dose activity change, positive = activation, most hits filed as activators; actives 1.3% (n = 330,000); AID 504466; further: % of control where 0% means no effect; nearly all actives have a fitted effect of over 60% in size
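Reporter readout depends on ELG1 protein level, which increases with genetic stress. After 16 hr compound exposure at 37 °C, luciferase activity was quantified using ONE-Glo.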
SMN2 splice enh: SMN2 splice variant enhancement; HEK293 SMN2-luciferase splicing reporter, luminescence, 30-36 h; AID 1458; actives 2.8% (n = 210,000); Potency, µM (top dose mostly 46.1 µM), inactives show at the highest dose activity change, positive = activation, usual class: activators; further: % of control where 0% means no effect; nearly all actives have a fitted effect of over 55% in size
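qHTS luciferase splicing reporter: luminescence rises when SMN2 exon 7 is included in transfected HEK293 cells. Compound exposure lasted 30-36 h at 37C, with 4.5 mM final sodium butyrate as control, followed by a ONE-Glo read.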
NPC1 promoter act: NPC1 promoter activation | Huh7 NPC1 promoter luciferase reporter, 24 h | Potency, µM (top dose mostly 9.22 µM), without a hit: top-dose activation, hits mostly activators | actives 2.4% (n = 320,000); further: % of control where 0% means no effect; nearly all actives have a fitted effect of over 60% in size
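Luminescence from an NPC1 promoter-driven luciferase reporter in stably transfected Huh7 cells was measured after 24 h compound treatment at 37 °C, followed by 10 min ambient incubation with luciferase detection reagent.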
Rab9 promoter act: Rab9 promoter activation; Huh7 Rab9 promoter-luciferase reporter, luminescence, 24 h; Potency, µM (series often up to 9.22 µM), inactives show at the top dose activation, negative = inhibition, hits mostly activators; actives 2.8% (n = 320,000); further: % of control where 0% means no effect; nearly all actives have a fitted effect of over 60% in size
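Measured in stably transfected Huh7 cells bearing a Rab9 promoter–luciferase construct: 24 h compound treatment at 37 °C, followed by luminescence detection.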
An asterisk follows results filed as active; ? = inconclusive; / = no result shown; [ ] = remark or other dose. The call rests on the fitted dose curve; in most records, active means well fitted curve in the direction sought with a large enough effect; inconclusive means small, poorly fitted or top-dose-only effect, or another doubt; inactive means no such curve, though single readings can be large; an effect the other way counts as inactive or inconclusive. Potency means the concentration at half of the fitted maximal effect.

SMILES	Luc counter	FLuc counter	ELG1 genotoxic	SMN2 splice enh	NPC1 promoter act	Rab9 promoter act
COc1ccccc1/C=N/NC(=O)c1csc(C)c1C	-9%	3.4µM*	12%	23%	14%	28%
O=C(N/N=C1\CCCc2ccccc21)c1cccc(Br)c1	-1%	?	4%	?	20%	15%
Cc1noc(C)c1-c1ccc2ncnc(N(C)Cc3ccco3)c2c1	1%	/	/	3.5µM*	/	/
Nc1nnc(SCC(=O)Nc2cccnc2Cl)s1	/	-8%	-4%	/	2%	-6%
CCc1ccc(NS(=O)(=O)c2ccc3[nH]cc(C(=O)N4CCc5ccccc54)c(=O)c3c2)cc1	-2%	21µM*	?	?	12%	23%
O=S(=O)(O)c1ccc2c(N=Nc3cccc4ccccc34)c(O)c(S(=O)(=O)O)cc2c1	-17%[7.66 µM]	/	/	-28%[9.22 µM]	/	/
O=C(O)C(Cc1ccccc1)N1C(=O)/C(=C/C=C/c2ccco2)SC1=S (stereo not drawn)	/	?	1%	/	1%	-1%
COc1ccc2[nH]c3c(NCCC4=CCCCC4)ncnc3c2c1	-2%	11µM*	-3%	-34%	-23%	-16%
Cc1ccc(C)c(OCc2nc3ccccc3[nH]2)c1	-5%	15µM*	16%	?	?	?
Cc1ccccc1C(=O)Nc1nnc(SCC(=O)NC2CC2)s1	/	8.5µM*	?	/	2.5µM*	2.2µM*
O=C(O)c1ccc(-n2c(O)c(C=C3N=c4ccccc4=N3)sc2=S)cc1	/	13µM*	-3%	/	1%	-2%
CC(=O)c1cccc(NC(=O)c2cc(-c3ccco3)on2)c1	/	2.4µM*	?	/	-3%	3%
Cn1ccc2cc(S(=O)(=O)N3CCCC(C(=O)NCc4ccccc4)C3)ccc21 (stereo not drawn)	/	1%	/	/	/	/
Cc1cccc(-c2cc(C(=O)NCCCn3ccnc3)c3ccccc3n2)c1	-7%	15µM*	2%	-12%	-1%	-3%
CCN(CC)C(=O)COc1ccc2c3c(c(=O)oc2c1C)CCCC3	/	-2%	0%	/	0%	-4%
Cc1cccc(CSc2nnc(-c3ccco3)o2)c1	0%	?	?	26%	18%	16%
O=C(N/N=C/c1cccs1)c1ccc(NC(=O)c2ccccc2Cl)cc1	/	-4%	-3%	/	1%	-2%
COc1ccc(/C=N/N=C2/NC(=O)C(CC(=O)O)S2)cc1OS(=O)(=O)c1ccccc1 (stereo not drawn)	2%	?	1%	3%	-1%	-7%
CCOc1ccc(NC(=O)CSc2nc3nc(C)c(Cc4ccccc4)c(C)n3n2)cc1	/	-6%	/	/	/	/
Cc1cc(C)n(-c2ccc(C(=O)Nc3ccc(C)c(S(=O)(=O)N(C)C)c3)cc2)n1	0%	17µM*	-10%	-15%[1.84 µM]	-4%	-20%
O=C(Nc1nc(=O)c2ccccc2s1)c1ccc(Cl)cc1	-2%	1.1µM*	1.8µM*	13µM*	2.8µM*	2.5µM*
O=C(NCCc1c[nH]c2ccccc12)c1ccc2[nH]c(=O)c(=O)[nH]c2c1	/	-3%	1%	/	0%	3%
Cn1c(=O)c(=O)n(C)c2cc(S(=O)(=O)N3CCCC3C(=O)Nc3ccc(F)cc3)ccc21 (stereo not drawn)	/	-1%	4%	-1%	2%	3%
O=C(Cn1ncc(N2CCOCC2)c(Br)c1=O)c1ccc(Cl)cc1	3%	-19%	10%	8%	16%	-1%
C/C(=N/NC(=O)c1ccc2c(c1)OCO2)c1ccc(NC(=O)c2ccc(F)cc2)cc1	/	-7%	15µM*	/	16%	23%
CC1=C(C(=O)OCC2CCCCC2)C(c2ccc(Cl)cc2)CC(=O)N1 (stereo not drawn)	/	-16%	/	-15%	/	/
CNS(=O)(=O)c1cn(CC(=O)N2CCN(c3ccc(C)cc3C)CC2)cc1S(=O)(=O)NC	/	4%	/	/	/	/
CN1CCN(c2ccc(NC(=O)c3cc4ccccc4o3)cc2)CC1	/	6µM*	10µM*	/	1.6µM*	3.5µM*
